BAZ2B inh = qHTS Assay for Inhibitors of BAZ2B. AlphaScreen BAZ2B-H3K14Ac peptide displacement. actives 4.4% (n = 360,000). Potency, µM (highest dose often 114 µM), inactives show at the highest dose activity change, negative = inhibition, usual class: inhibitors. Bromodomain adjacent to zinc finger domain protein 2B (Homo sapiens), Q9UIF8; also: potency is read from the fitted curve at half-maximal effect; % is scaled to controls: 0 for no effect and ±100 for the full control effect; nearly all actives have a fitted effect of over 60% in size
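Protein-peptide AlphaScreen: BAZ2B 50 nM, b-H3K14Ac 50 nM, 1x PBS pH 7.4 + 0.01% Tween-20. Preincubation 30 min RT; cpd 30 min RT (top 110 uM); beads 20 min RT, light-protected.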
HP1b binding inh = HTS for Inhibitors of HP1-beta Chromodomain Interactions with Methylated Histone Tails; Chromobox protein homolog 1 (Homo sapiens), P83916; AlphaScreen HP1-beta / biotin-H3K9me3 peptide binding; Potency, µM (highest dose often 114 µM), inactives show at the highest dose activity change, negative = inhibition, hits mostly inhibitors; actives 0.56% (n = 390,000); AID 540317, 2011; also: potency is read from the fitted curve at half-maximal effect; nearly all actives have a fitted effect of over 70% in size
Target sequence (P83916 whole entry, looked up): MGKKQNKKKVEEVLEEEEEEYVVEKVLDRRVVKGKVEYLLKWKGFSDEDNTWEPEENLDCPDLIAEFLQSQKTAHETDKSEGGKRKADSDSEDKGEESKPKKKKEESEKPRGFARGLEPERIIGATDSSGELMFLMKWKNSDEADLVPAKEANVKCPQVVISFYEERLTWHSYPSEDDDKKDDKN
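AlphaScreen: HP1-beta (50 nM) preformed 30 min with biotin-H3(1-18)K9me3 peptide (50 nM) in PBS pH 7.4, 0.01% Tween-20. Compound added for 30 min at RT, then streptavidin donor/nickel chelate acceptor beads (10 ug/mL) for 30 min.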
L3MBTL1 block = qHTS Assay for the Inhibitors of L3MBTL1. Lethal(3)malignant brain tumor-like protein 1 (Homo sapiens), Q9Y468. AlphaScreen L3MBTL1–H3K9me1 peptide binding. Potency, µM (titrated, usually from 57.1 µM), for inactives: at the highest dose activity, negative = inhibition, actives largely listed as inhibitors. actives 0.66% (n = 230,000); also: potency is read from the fitted curve at half-maximal effect; % is scaled to controls: 0 for no effect and ±100 for the full control effect; nearly all actives have a fitted effect of over 60% in size
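L3MBTL1 (50 nM) pre-complexed 30 min with biotinylated H3(1-15)K9me1 peptide (75 nM), then compounds added for 30 min at room temperature; AlphaScreen streptavidin donor/nickel chelate acceptor beads (10 ug/mL final) read after 30 min dark incubation.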
JMJD2A Tudor inh = qHTS Assay for Inhibitors of JMJD2A-Tudor Domain; Lysine-specific demethylase 4A (Homo sapiens), O75164; AlphaScreen JMJD2A-Tudor / H3K4me3 peptide binding; Potency, µM (titrated, usually from 114 µM), without a hit: at the top dose activity change, negative = inhibition, actives largely listed as inhibitors; actives 4.4% (n = 390,000); also: potency is read from the fitted curve at half-maximal effect; % is scaled to controls: 0 for no effect and ±100 for the full control effect; nearly all actives have a fitted effect of over 50% in size
PI5P4K alpha inh = qHTS for Inhibitors of phosphatidylinositol 5-phosphate 4-kinase (PI5P4K); Phosphatidylinositol 5-phosphate 4-kinase type-2 alpha (Homo sapiens), P48426; PI5P4Kalpha enzyme, ADP-Glo luminescence, 60 min; active compounds read low; max response, %; actives 1.2% (n = 330,000); AID 652105, 2013; active = max response of -50% or lower; inconclusive = between -30% and -50%; inactive = -30% or higher; also: value at the top dose of about 77 µM; % is scaled to controls: 0 for no effect and ±100 for the full control effect
Target sequence (P48426 whole entry, looked up): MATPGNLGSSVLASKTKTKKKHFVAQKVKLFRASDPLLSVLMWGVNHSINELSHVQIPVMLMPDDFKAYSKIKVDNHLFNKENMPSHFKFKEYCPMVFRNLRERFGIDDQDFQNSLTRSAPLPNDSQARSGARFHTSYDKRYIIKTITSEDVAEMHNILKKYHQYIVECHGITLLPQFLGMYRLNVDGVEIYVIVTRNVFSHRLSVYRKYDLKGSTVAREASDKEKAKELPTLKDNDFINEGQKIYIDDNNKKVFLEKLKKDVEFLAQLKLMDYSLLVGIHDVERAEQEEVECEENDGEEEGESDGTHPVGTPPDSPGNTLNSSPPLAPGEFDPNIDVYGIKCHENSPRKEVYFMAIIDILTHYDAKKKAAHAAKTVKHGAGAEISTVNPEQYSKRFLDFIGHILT
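qHTS, 1536-well: enzyme/substrate mix, compound by pin tool, 5 microM ATP final; RT 60 min; ADP-Glo reagents 1 (45 min) then 2 (30 min); luminescence.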
G9a inh = qHTS Assay for Inhibitors of Histone Lysine Methyltransferase G9a. actives 8.8% (n = 350,000). Potency, µM (top dose mostly 102 µM), inactives show top-dose activity, negative = inhibition, hits mostly inhibitors. G9a H3K9 monomethylation, AlphaScreen, 2 h. Histone-lysine N-methyltransferase EHMT2 (Homo sapiens), Q96KQ7; also: potency is read from the fitted curve at half-maximal effect; % is scaled to controls: 0 for no effect and ±100 for the full control effect; nearly all actives have a fitted effect of over 75% in size
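Enzyme 20 nM + cpd, 15 min RT; add b-H3K9 pep 500 nM / SAM 20 uM; 2 h RT; anti-H3K9me1 Ab 0.5 ug/mL + SA donor / anti-rabbit acceptor beads 20 ug/mL each, 10 min; AlphaScreen read.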
Active calls of the source: *; ? = inconclusive; · = not tested or not shown; [ ] = another dose, or the depositor's remark. This is a sample that favours compounds with a hit; in the whole collection about 11% have one here. Unless noted, calls follow the shape of the dose curve; as a rule, active = well fitted inhibition curve with a large enough effect; inconclusive = small, poorly fitted or top-dose-only effect; inactive = no such curve, though single readings can be large or run the other way.

SMILES	BAZ2B inh	HP1b binding inh	L3MBTL1 block	JMJD2A Tudor inh	PI5P4K alpha inh	G9a inh
CCOC(=O)c1cccc(NC(=O)CC2C(=O)N(c3ccccc3)C(=O)N2Cc2ccco2)c1 (stereo unspecified)	?	22.5%	·	-27.9%	·	-37.8%[59 µM]
O=C(O)c1cn(-c2ccc(F)cc2)c2cc(N3CCNCC3)c(F)cc2c1=O	·	23.7%	·	50.1µM*	5.9	?
CC(=O)Nc1ccc(-c2csc(NCCc3ccccc3)n2)cc1	-8.9%	7.4%	-0.5%	-28.1%	2.0	·
O=C(CCc1nc2sc3c(c2c(=O)[nH]1)CCCC3)N1CCN(c2ccccc2)CC1	56.2µM*	-8.7%	-28.3%	-31.0%	?	1.9%[0.501 µM]
O=[N+]([O-])c1ccc(-c2cn(-c3ccccc3)c(=S)[nH]2)cc1	5.2%	10.4%	-11.4%	-12.8%	-6.1	?
NC(=S)n1[nH]c(-c2ccc([N+](=O)[O-])cc2)c(N=Nc2ccccc2[N+](=O)[O-])c1=O	39.8µM*	-5.8%	5.5%	?	-21.0	0.9%
COc1ccc(C2C(=O)N(C3CCCCC3)CC(=O)N2Cc2ccco2)cc1 (stereo unspecified)	-4.8%	9.0%	-2.5%	-29.8%	·	25.1µM*
CC(C)CCN(Cc1ccco1)C(=O)Cn1ncc2c([nH]c3ccccc32)c1=O	-2.3%	18.8%	·	-16.2%	·	-28.0%[59 µM]
Cc1ccc(S(=O)(=O)CCC(=O)c2ccc(O)cc2O)cc1	9.4%	62.8%	4.3%	-22.2%	-15.0	39.8µM*
NS(=O)(=O)c1ccc(N/N=C2/CCCc3ccccc32)c([N+](=O)[O-])c1	-1.6%	6.9%	-18.2%[2.29 µM]	-13.9%	10.4	-34.4%
Cc1cc(-c2csc(N)n2)c(C)n1CCc1ccccc1	44.7µM*	-18.0%	·	44.7µM*	?	?
COc1ccccc1Nc1nc(-c2sc(NC(=O)c3ccc([N+](=O)[O-])cc3)nc2C)cs1	?	·	-3.6%	·	·	44.7µM*
C[N+](C)(C)CCOC(=O)C1(c2ccccc2)CCCC1	1.2%	?	·	-29.5%[11.4 µM]	-4.8	3.55µM*
CCOc1cccc2sc(N(CCCN(C)C)C(=O)c3ccc(S(=O)(=O)N(C)c4ccccc4)cc3)nc12	?	-19.4%	·	?	-4.0	56.2µM*
Cc1ccc(/C=N/N2CCOCC2)s1	-30.3%	22.0%	27.6%	-22.7%	1.2	5.7%
O=C(NCCN1CCOCC1)c1ccc2c(c1)N(Cc1c(F)cccc1Cl)C(=O)c1ccccc1S2	-31.3%	-2.2%	·	-31.8%	1.1	?
CC(C)(C)C(=O)NC(=S)Nc1ccc(Cc2ccncc2)cc1	-34.6%	-14.7%	-17.2%	?	-4.0	35.5µM*
O=C(CCc1nnc2ccc(NCc3ccco3)nn12)N1CCN(c2ccccc2)CC1	50.1µM*	-23.0%	·	39.8µM*	?	-15.7%
Cn1c(/C=N/O)nc2ccccc21	-14.3%	55.4%	11.6%	-12.5%[11.4 µM]	-0.3	·
COc1ccc(Cn2c(SCc3cc(C)ccc3C)nc3cc(OC)c(OC)cc3c2=N)cc1	?	-19.1%	-7.0%	?	3.6	?
Cc1ccc2c(=O)cc(C(=O)Nc3sc4c(c3C(=O)NCc3ccco3)CCCC4)oc2c1C	-13.3%	-3.5%	·	?	·	-20.7%[59 µM]
Cc1cc(C(=O)CN2C(=O)NC(CC(C)C)C2=O)c(C)n1C1CC1 (stereo unspecified)	·	-2.6%[57 µM]	-20.0%	-33.8%	-2.0	·
O=C(CNC(=S)N(CCCN1CCOCC1)Cc1cccs1)NCc1ccc(Cl)cc1	-15.6%	33.4%	·	-19.9%	5.3	?
CCCS(=O)(=O)c1nc(S(=O)(=O)c2ccc(C)cc2)c(NCc2ccco2)s1	-4.0%	18.0%	-10.2%	-17.9%	-2.3	39.8µM*
Cc1sc2nc(SCC(=O)N3CCOCC3)[nH]c(=O)c2c1-c1ccccc1	-18.2%	12.1%	·	-17.2%	-20.5	44.7µM*
Cc1c(Cl)cccc1Nc1nn2c(=O)c3ccccc3nc2s1	-0.3%	4.1%	·	-22.3%	·	3.7%[59 µM]

Bioassay records (PubChem BioAssay)
